# KKLEB cytotox: cytotoxicity in KKLEB CF airway cells, primary screen, cytotoxicity control for CF NF-kB inhibitor project, cell-based, uHTS, fluorescence assay plates. AID 602141, 2011. actives 0.36% (n = 360,000). activity change (cytotoxicity), % at 5 µM. KKLEB CF airway cells viability, ATPlite luminescence, overnight; stronger effect = lower value; cells stimulated with P. aeruginosa culture filtrate;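 active means corrected activity change at or below -50% at 5 µM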
# ABHD5-PLIN5 inh: ABHD5-PLIN5 interaction inhibitors, primary screen, cell lysate, split luciferase complementation, luminescence | Perilipin-5 (Homo sapiens) + 1-acylglycerol-3-phosphate O-acyltransferase ABHD5 (Homo … | Split G. princeps luciferase complementation, 4 h | inhibition, % at 4 µM | actives 0.78% (n = 360,000) | AID 602281, 2012;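 active means inhibition above the mean inhibition across every tested compound plus 3 SD, cut at about 22% in these data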;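 further: 0% = DMSO only wells and the 100% control is not disclosed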
# HIF-2a block: HIF-2a reporter inhibitors, primary screen, luminescence, 786-0 RCC cells; 786-0 RCC cells HIF-2a reporter, luciferase luminescence, overnight; inhibition, % at 18.8 µM; actives 0.72% (n = 360,000);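 active means inhibition of the luminescence signal of 40% or more relative to plate controls, in a single-dose primary screen at 18.75 µM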
# CF NFkB inh: inhibitors of PAF-induced NF-kB signaling, primary screen, cell-based, GFP fluorescence, uHTS. inhibition, % at 5 µM. actives 0.86% (n = 360,000). AID 588850, 2011. KKLEB NF-kB-GFP reporter, GFP fluorescence overnight;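 active means at least 50% inhibition at 5 µM, scaled per plate between neutral and stimulator controls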;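 further: PAF is a Pseudomonas aeruginosa culture filtrate used as stimulus; plate controls were PAF-stimulated DMSO wells for no effect and unstimulated DMSO wells for full effect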
# Peg3 prom inh: Peg3 promoter-driven luciferase inhibitors, primary screen, cell-based, HeLa, luciferase luminescence; HeLa PEG-Prom luciferase reporter, overnight; inhibition, % at 20 µM; actives 1.7% (n = 360,000); AID 588405, 2011;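 active means inhibition of at least 50% at 20 µM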
# Mdm2-MdmX inh: inhibitors of human Mdm2-MdmX association, primary screen, cell-based, luminescence, split luciferase, SaOS-2, uHTS. inhibition, % at 8 µM. actives 3% (n = 330,000). SaOS-2 split-luciferase Mdm2/MdmX complementation. Protein Mdm4 (Homo sapiens) + E3 ubiquitin-protein ligase Mdm2 (Homo sapiens), …;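 active means inhibition of at least 50% at 8 µM in the primary screen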
# Target sequence (O15151 whole entry, looked up): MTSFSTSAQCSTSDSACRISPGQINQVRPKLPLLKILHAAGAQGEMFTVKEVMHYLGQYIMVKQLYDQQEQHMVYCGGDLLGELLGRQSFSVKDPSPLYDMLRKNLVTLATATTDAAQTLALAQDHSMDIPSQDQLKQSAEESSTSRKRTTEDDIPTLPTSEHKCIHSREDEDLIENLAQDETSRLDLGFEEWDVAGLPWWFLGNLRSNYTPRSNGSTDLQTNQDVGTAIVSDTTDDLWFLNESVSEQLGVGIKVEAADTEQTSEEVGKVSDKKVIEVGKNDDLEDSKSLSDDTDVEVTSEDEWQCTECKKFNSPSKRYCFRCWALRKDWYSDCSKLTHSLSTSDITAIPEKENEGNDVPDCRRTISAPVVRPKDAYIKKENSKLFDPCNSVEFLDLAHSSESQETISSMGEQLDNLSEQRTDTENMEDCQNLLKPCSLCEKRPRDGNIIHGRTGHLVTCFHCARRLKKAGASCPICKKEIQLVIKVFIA
# Target sequence (Q00987 whole entry, looked up): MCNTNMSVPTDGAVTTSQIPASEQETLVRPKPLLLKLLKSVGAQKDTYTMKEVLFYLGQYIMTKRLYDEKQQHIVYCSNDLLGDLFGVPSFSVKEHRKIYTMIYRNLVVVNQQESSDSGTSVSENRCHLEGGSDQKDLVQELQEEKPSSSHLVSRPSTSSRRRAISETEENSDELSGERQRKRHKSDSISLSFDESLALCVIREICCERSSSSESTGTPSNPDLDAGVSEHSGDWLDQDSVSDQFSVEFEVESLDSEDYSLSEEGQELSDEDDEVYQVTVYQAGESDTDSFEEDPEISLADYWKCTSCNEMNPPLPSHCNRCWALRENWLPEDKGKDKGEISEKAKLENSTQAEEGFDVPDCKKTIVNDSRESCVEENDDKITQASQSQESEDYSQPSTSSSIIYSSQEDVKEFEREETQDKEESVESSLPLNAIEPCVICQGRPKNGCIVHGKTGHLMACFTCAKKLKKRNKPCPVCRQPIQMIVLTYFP
# Mdm2 MdmX conf: Mdm2-MdmX complex disruptors, retested hits, confirmation, luminescence, single concentration. shares compounds with Mdm2-MdmX inh. Mdm2-MdmX binding, luminescent assay. inhibition, % at 8 µM. actives 55% (n = 10,000). AID 489028, 2010; in the data active means inhibition above about 40%
# FLuc counter: full-length luciferase signal inhibition, confirmation, counter-screen for Mdm2/MdmX interaction inhibitor project, cell-based, single concentration, SaOS-2; SaOS-2 full-length luciferase counterscreen, luminescence; AID 504607, 2011; shares compounds with Mdm2-MdmX inh; inhibition, % at 8 µM; actives 77% (n = 6,200);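 active means mean inhibition at 8 µM reaching about 37%, which flags the compound as non-specific, limit read from the data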;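 further: p53-null SaOS-2 cells with luciferase driven by a doxycycline-inducible promoter; compound on cells about two nights before reading with doxycycline added after day one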
# * = called active by the depositor; / = not tested or not shown. The list is not random: actives were taken first. Their share in the collection is about 4.6%.
SMILES,KKLEB cytotox,ABHD5-PLIN5 inh,HIF-2a block,CF NFkB inh,Peg3 prom inh,Mdm2-MdmX inh,Mdm2 MdmX conf,FLuc counter
O=C(CN1C(=O)S/C(=C\C=C\c2ccccc2)C1=O)Nc1cccc(O)c1,15,18,-202,-48,-256,99*,-3,/
COc1cccc(-c2nnc(NC(=O)c3ccc(Cl)s3)o2)c1,26,-2,-118,-65,-17,61*,17,/
Cc1ccc(-c2cc(C(=O)N/N=C/c3c[nH]c4ccccc34)n[nH]2)o1,-8,0,-116,10,-37,13,/,/
CC(C)NC(=O)C1Cc2c(-c3ccc(Cl)cc3)ccnc2O1 (stereo not drawn),0,1,8,-1,6,/,/,/
CCCNC(=O)c1ccc(N2CCC3(CC2)CC(c2cccc(Br)c2)=NO3)c(NC(=O)c2ccc(Cl)c([N+](=O)[O-])c2)c1,-1,0,12,-4,73*,61*,12,/
CCn1c(=O)c(C(=O)NCCCc2ccccc2)c(O)c2ccccc21,-9,-1,18,15,9,-9,/,/
COc1ccc(/C=C/C(=O)Nc2sc(Cc3ccccc3)c(C)c2C(N)=O)cc1,-18,13,-21,25,47,64*,34,114*
CCc1ccccc1NC(=O)C(CC)Sc1nc2cc3c(cc2c(=O)n1Cc1ccco1)OCO3 (stereo not drawn),1,-2,4,-3,35,22,/,/
CCOc1ccc(N2C(=O)S/C(=C\c3cc(OC)c(OC)c(OC)c3)C2=O)cc1,4,-2,-7,-1,16,53*,14,/
CCOc1ccc(NC(=O)CN(C)C(=O)COc2cccc3c2OC(C)(C)C3)cc1OCC,-6,9,5,3,4,30,/,/
O=C(Nc1nnc(-c2ccccc2)o1)c1cc(Cl)sc1Cl,-2,-6,12,1,13,9,/,/
CN(C)CCCN(C(=O)c1cc(Cl)sc1Cl)c1nc2cc3c(cc2s1)OCO3,-9,18,-26,16,-37,54*,22,/
COc1ccc2cc3c(N)nn(C(=O)C4CCC(C(C)(C)C)CC4)c3nc2c1 (stereo not drawn),-7,2,23,82*,45,94*,88*,11
CCOc1ccccc1C1CC(=O)Nc2cc(C)c(C)cc21 (stereo not drawn),-6,4,20,14,39,57*,59*,54*
Cc1ccc(C(=O)Nc2cccc(C(F)(F)F)c2)cc1NC(=O)c1c[nH]c2cc(C(F)(F)F)ccc2c1=O,15,2,-1,18,1,27,/,/
CCOc1cc(/C=C(/C#N)C(=O)Nc2ccc(O)cc2)cc(Br)c1O,-5,5,5,34,-47,70*,63*,86*
CC(=O)NC(c1cccc([N+](=O)[O-])c1)c1ccc2cccnc2c1O (stereo not drawn),-1,1,10,1,41,77*,81*,24
O=C(N[C@@H](Cc1ccccc1)C(=O)N1CCN(S(=O)(=O)c2ccccc2F)CC1)c1ccco1,-2,9,8,4,16,19,/,/
Cc1ccccc1CN1CCCC(C(=O)Nc2ccccc2Oc2cccnc2)C1 (stereo not drawn),-2,1,23,15,8,13,/,/
O=C(Nc1cc2c(cc1[N+](=O)[O-])OCCO2)c1cccnc1,-9,19,-142,13,-109,2,/,/
COC(=O)C1(C)CCc2c(ccc3ccccc23)C1=O (stereo not drawn),-2,-9,-180,-9,-93,/,/,/
O=c1c2cc(Br)ccc2nc(-c2cccc(C(F)(F)F)c2)n1O,-5,3,30,17,42,55*,42*,30
CC1CCCC(C)N1C(=O)COC(=O)c1cc(=O)[nH]c2ccccc12 (stereo not drawn),-1,-4,-32,8,-25,9,/,/
CC(=O)/C(C=Nc1noc(C)c1Br)=C(\C)O,-8,-2,7,6,8,-4,/,/
Oc1ccc(C[C@@H]2CNC(=S)N2CCc2cc(C(F)(F)F)cc(C(F)(F)F)c2)cc1,-1,-7,12,5,-15,8,/,/
SMILES,KKLEB cytotox,ABHD5-PLIN5 inh,HIF-2a block,CF NFkB inh,Peg3 prom inh,Mdm2-MdmX inh,Mdm2 MdmX conf,FLuc counter
Cc1c(P(=S)(c2ccccc2)c2ccccc2)[n+]2ccccc2n1CCc1ccccc1,-8,10,7,45,49,/,/,/
O=C(Nc1nc2ccccc2s1)C1CCN(S(=O)(=O)c2cc([N+](=O)[O-])ccc2Cl)CC1,-12,6,-64,49,-8,96*,87*,38*
COc1cc(C(C)=O)ccc1OCC(=O)NCc1ccccc1CN1CCCC1,1,5,7,7,-2,/,/,/
Cc1c2ccccc2c(C)c2c1ccc1ccccc12,14,-10,-68,0,69*,79*,40*,98*
N#Cc1cc2c(nc1SCC(=O)N1CCOCC1)CCCCC2,5,-1,-34,-9,-20,81*,86*,115*
CN(c1ccccc1)S(=O)(=O)c1cccc(NC(=O)c2nn(C)c(=O)c3ccccc23)c1,8,10,5,-37,47,1,/,/
O=S(=O)(c1ccc(NC(=S)N/N=C/c2c3ccccc3cc3ccccc23)cc1)N1CCOCC1,1,-11,-62,-34,-44,58*,9,/
COCCCn1cnnc1SCc1nc2sc(C(C)=O)c(C)c2c(=O)[nH]1,14,-4,3,0,9,-7,/,/
O=C(CN1C(=O)/C(=C/c2ccccc2F)Oc2ccccc21)N1CCN(c2ccccn2)CC1,-22,3,-2,10,27,39,/,/
O=C(Oc1c(CN2CCOCC2)cc(Cl)c2cccnc12)c1ccccc1Br,15,2,24,-2,34,52*,32,/
CCc1ccc(C2c3[nH]c4ccccc4c3CCN2C(=O)CNC(N)=O)cc1 (stereo not drawn),-7,5,36,-18,17,5,/,/
COc1cccc(-n2nnnc2SCC(=O)Nc2ccc3c(c2)OCCO3)c1,-12,-2,21,26,34,79*,28,/
CCc1cccc(NC(=O)c2cc(S(=O)(=O)N3CCCCC3)ccc2N2CCOCC2)c1,-12,-5,10,-5,21,/,/,/

# Source: PubChem BioAssay
